Bioassay records from PubChem.
The list is not random: actives were taken first. Their share in the collection is about 8%.
Lassa entry = inhibitors of Lassa virus binding or entry into cells; actives 4.1% (n = 18,000); Potency, µM (titrated, usually from 49.2 µM), most hits filed as inhibitors; AID 720533; Lassa virus pseudotyped entry inhibition, cell-based qHTS
Marburg entry = inhibitors of Marburg virus binding or entry into cells; Marburg virus pseudotype entry/binding inhibition, cell-based; Potency, µM (highest dose often 49.2 µM), hits mostly inhibitors; actives 6.5% (n = 18,000); AID 720532
Each line names hits and unclear results; the compound was inactive in the other large screens; ! = a repeat was not active. Calls follow the shape of the full dose curve; tested in HEK293 cells.

CCN1C(=NCc2cc(OC)c(OC)c(OC)c2)NC(c2cccc(F)c2)C(C(=O)OC)=C1C (stereo not given)	none
Cn1c2ccccc2c2c3c(c4c5ccccc5n(CCC#N)c4c21)CNC3=O	Lassa entry 11.2µM, Marburg entry inconclusive
Nc1nc(NCC2CCC(CNS(=O)(=O)c3cccc4ccccc34)CC2)nc2ccccc12 (stereo not given)	Lassa entry inconclusive, Marburg entry 11.2µM
CC(=O)[C@]1(O)Cc2c(O)c3c(c(O)c2[C@@H](O[C@H]2C[C@H](N)[C@H](O)[C@H](C)O2)C1)C(=O)c1c(O)cccc1C3=O	Marburg entry 0.056µM (no result: Lassa entry)
COC(=O)C1C2CC(C)C(c3ccccc32)N1C(=O)C(F)(F)F (stereo not given)	Marburg entry inconclusive
c1ccc2sc(-c3cc4c(c(OC5CCOC5)c3)OCCN(Cc3cccn3-c3nccs3)C4)nc2c1 (stereo not given)	Marburg entry 0.35µM
CN(C(=O)Cc1ccccc1)[C@H](CN1CCCC1)c1ccccc1	Marburg entry inconclusive
CO/N=C(\C(=O)N[C@@H]1C(=O)N2C(C(=O)O)=C(CSc3nc(C)c(CC(=O)O)s3)CS[C@H]12)c1csc(N)n1	none
COc1cccc2c1C(=O)c1c(O)c3c(c(O)c1C2=O)C[C@@](O)(C(C)=O)C[C@@H]3O[C@H]1C[C@H](N)[C@H](O)[C@H](C)O1	Lassa entry 35µM!, Marburg entry inconclusive
COc1ccc(-c2cc(-c3cn[nH]c3-c3ccccn3)ccn2)cc1	none
CC(Nc1oc(-c2ccccc2)nc1C(C)(C)C)c1ccccc1 (stereo not given)	none (no result: Lassa entry)
O=C(OCc1cn([C@H]2C[C@H](c3ccc(Cl)cc3)N(C(=O)C3CCCCC3)C[C@H]2O)nn1)c1ccccc1	Marburg entry inconclusive
CC(CCC(=O)OC[C@H]1O[C@H](C#Cc2ccccc2)C=C[C@H]1Oc1ccc(C)cc1)=NO[C@@H](C)CN1CCCCc2nc(C)c(C)cc21	none
C=C(C)CCCN1C=C(C(=O)OCC)C(c2ccccc2)NC1=O (stereo not given)	none (no result: Lassa entry)
Cc1cccc2c(Nc3ccc4c(c3)OCO4)nc(CN3CCC(N4CCCCC4)CC3)nc12	Lassa entry 22.4µM, Marburg entry 10µM
Cc1ccccc1-c1cnc(-c2ccncc2)nc1C1CCCN(Cc2ccccc2O)C1 (stereo not given)	Marburg entry inconclusive
C1CCC(C(CC2CCCCN2)C2CCCCC2)CC1 (stereo not given)	Lassa entry inconclusive, Marburg entry 4µM
COC(=O)N[C@H](C(C(=O)OC)=C(C)NCc1ccccc1)c1ccccc1	none (no result: Lassa entry)
CCC(=O)O[C@H]1[C@@H](N2CCCCC2)C[C@H]2[C@@H]3CC[C@H]4C[C@H](OC(C)=O)[C@@H](N5CCCCC5)C[C@]4(C)[C@H]3CC[C@@]21C	Lassa entry inconclusive, Marburg entry 3.5µM
C=C1CCC(O)C/C1=C/C=C1\CCC[C@]2(C)[C@@H]([C@H](C)CCCC(C)C)CC[C@@H]12 (stereo not given in full)	none
CCCC1CCCCN1 (stereo not given)	none
O=[S+]1([O-])C[C@@H](N2CC[C@@H](O)C2)[C@@H](COCc2ccccc2)N1	none
CC[C@]1(O)CC[C@H]2[C@@H]3CCC4=CCCC[C@@H]4[C@H]3CC[C@@]21C	Lassa entry 14µM
CCOC(=O)Nc1ccc2c(c1)N(C(=O)CN(C)C)c1ccccc1CC2	Lassa entry inconclusive, Marburg entry 40µM
COc1cccc2c1C(=O)c1c(O)c3c(c(O)c1C2=O)C[C@@](O)(C(=O)CO)C[C@@H]3OC1C[C@@H](N)[C@H](O)[C@H](C)O1 (stereo not given in full)	Lassa entry inconclusive, Marburg entry 0.89µM
COc1ccc2c(c1)[C@@H](NC(=O)C(F)(F)F)C1CCCCC21c1ccccc1 (stereo not given in full)	none
Cc1cc2c(c(=O)n1Cc1ccccc1)[C@H]1O[C@](CCCCN3C(=O)c4ccccc4C3=O)(Cc3cc(C#N)ccc31)O2	Marburg entry inconclusive
COCCN1C(=O)NC(c2ccc(Br)cc2)C(C(=O)OC)=C1C (stereo not given)	none
C[C@H]1[C@@H]2O[C@H]2CCO[C@H]1c1cccc(Br)c1	none
COC(=O)c1ccc(CN2C(=O)C3(CC(C)=C[C@@H](C)O3)c3c(Br)cccc32)cc1 (stereo not given in full)	none
COc1ccc(C2Sc3ccccc3N(CCN(C)C)C(=O)[C@@H]2OC(C)=O)cc1 (stereo not given in full)	Marburg entry inconclusive
COc1cccc(CN2CCCC(c3nc(-c4ccncc4)ncc3-c3ccccc3)C2)c1O (stereo not given)	Marburg entry 11.2µM
CC1=CC[C@@H](C)O[C@@]2(C1)C(=O)N(Cc1ccc(F)cc1)c1ccccc12	none
